Results as given in ChEMBL document CHEMBL1961873, “Compounds: GSK PKIS; Assays: Nanosyn kinase panel” (2012).
Values joined by “and” are separate entries in the source; they are usually repeats but may differ in a detail not shown here. Equal entries are not always repeated.

Experiments:
[1] = target: Ribosomal protein S6 kinase alpha-6 (Homo sapiens) (UniProt Q9UK32); conditions: at 1 µM;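 note: each value is a mean inhibition of RSK4 from a GSK PKIS panel screen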
[2] = target: T1, Serine/threonine-protein kinase Sgk1 (Homo sapiens) (UniProt O00141); conditions: at 0.1 µM
T1 sequence (whole entry): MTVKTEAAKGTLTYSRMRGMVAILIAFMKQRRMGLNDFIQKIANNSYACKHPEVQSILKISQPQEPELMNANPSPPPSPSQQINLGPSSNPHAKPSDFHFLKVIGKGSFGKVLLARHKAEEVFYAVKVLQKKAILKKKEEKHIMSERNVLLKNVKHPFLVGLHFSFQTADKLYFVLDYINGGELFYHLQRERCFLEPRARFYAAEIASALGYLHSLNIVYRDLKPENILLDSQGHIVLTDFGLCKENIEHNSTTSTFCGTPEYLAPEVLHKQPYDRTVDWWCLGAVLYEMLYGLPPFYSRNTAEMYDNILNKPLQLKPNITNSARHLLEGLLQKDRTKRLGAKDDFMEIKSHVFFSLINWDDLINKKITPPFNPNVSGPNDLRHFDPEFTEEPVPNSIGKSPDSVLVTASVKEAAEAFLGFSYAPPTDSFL

[3] = target: T1, Serine/threonine-protein kinase Sgk1 (Homo sapiens); conditions: at 1 µM
[4] = target: T2, Serine/threonine-protein kinase Sgk2 (Homo sapiens) (UniProt Q9HBY8); conditions: at 0.1 µM
T2 sequence (whole entry): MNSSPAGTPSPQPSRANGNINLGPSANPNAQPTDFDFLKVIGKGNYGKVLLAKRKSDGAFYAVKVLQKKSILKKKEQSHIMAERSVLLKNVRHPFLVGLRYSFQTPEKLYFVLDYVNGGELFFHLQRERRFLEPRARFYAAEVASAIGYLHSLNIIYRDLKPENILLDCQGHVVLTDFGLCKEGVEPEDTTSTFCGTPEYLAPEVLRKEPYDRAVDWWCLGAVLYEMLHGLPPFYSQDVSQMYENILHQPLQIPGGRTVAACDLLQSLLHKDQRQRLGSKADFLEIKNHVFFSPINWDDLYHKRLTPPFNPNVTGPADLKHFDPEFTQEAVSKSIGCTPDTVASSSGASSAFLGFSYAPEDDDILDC

[5] = target: T2, Serine/threonine-protein kinase Sgk2 (Homo sapiens); conditions: at 1 µM
[6] = target: T3, Serine/threonine-protein kinase Sgk3 (Homo sapiens) (UniProt Q96BR1); conditions: at 0.1 µM
T3 sequence (whole entry): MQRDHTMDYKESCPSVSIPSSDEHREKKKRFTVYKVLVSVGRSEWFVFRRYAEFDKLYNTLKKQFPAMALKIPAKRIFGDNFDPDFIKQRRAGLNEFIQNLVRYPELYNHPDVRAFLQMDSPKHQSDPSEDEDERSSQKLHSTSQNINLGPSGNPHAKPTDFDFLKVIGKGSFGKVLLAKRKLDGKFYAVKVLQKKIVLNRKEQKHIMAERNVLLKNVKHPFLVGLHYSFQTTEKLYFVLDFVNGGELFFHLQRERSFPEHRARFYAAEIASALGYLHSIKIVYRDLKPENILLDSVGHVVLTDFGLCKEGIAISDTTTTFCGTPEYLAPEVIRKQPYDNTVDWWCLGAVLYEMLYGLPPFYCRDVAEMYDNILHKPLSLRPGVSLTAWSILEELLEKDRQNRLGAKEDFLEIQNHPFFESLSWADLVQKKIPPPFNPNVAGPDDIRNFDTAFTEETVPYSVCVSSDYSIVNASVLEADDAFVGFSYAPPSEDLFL

[7] = target: T3, Serine/threonine-protein kinase Sgk3 (Homo sapiens); conditions: at 1 µM
[8] = target: 5'-AMP-activated protein kinase catalytic subunit alpha-1 (Homo sapiens) (UniProt Q13131); conditions: at 0.1 µM
Sequence of 5'-AMP-activated protein kinase catalytic subunit alpha-1 (Homo sapiens) (Q13131 whole entry, looked up): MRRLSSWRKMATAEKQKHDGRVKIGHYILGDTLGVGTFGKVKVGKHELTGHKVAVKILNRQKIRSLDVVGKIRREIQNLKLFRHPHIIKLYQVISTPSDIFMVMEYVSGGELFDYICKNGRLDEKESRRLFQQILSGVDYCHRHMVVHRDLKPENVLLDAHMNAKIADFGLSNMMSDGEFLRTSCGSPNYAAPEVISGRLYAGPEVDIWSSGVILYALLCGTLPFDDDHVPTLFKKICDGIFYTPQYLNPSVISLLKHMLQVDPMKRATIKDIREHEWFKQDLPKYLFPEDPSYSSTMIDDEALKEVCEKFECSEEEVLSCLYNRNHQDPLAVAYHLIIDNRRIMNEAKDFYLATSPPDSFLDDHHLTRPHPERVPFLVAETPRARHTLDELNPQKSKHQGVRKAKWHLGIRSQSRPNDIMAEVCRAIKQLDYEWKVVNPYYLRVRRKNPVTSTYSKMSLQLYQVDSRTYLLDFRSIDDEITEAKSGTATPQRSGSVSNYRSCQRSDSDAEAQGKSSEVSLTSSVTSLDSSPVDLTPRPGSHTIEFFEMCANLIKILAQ

[9] = target: 5'-AMP-activated protein kinase catalytic subunit alpha-1 (Homo sapiens) (UniProt Q13131); conditions: at 1 µM
[10] = target: 5'-AMP-activated protein kinase catalytic subunit alpha-2 (Homo sapiens) (UniProt P54646); conditions: at 0.1 µM
Sequence of 5'-AMP-activated protein kinase catalytic subunit alpha-2 (Homo sapiens) (P54646 whole entry, looked up): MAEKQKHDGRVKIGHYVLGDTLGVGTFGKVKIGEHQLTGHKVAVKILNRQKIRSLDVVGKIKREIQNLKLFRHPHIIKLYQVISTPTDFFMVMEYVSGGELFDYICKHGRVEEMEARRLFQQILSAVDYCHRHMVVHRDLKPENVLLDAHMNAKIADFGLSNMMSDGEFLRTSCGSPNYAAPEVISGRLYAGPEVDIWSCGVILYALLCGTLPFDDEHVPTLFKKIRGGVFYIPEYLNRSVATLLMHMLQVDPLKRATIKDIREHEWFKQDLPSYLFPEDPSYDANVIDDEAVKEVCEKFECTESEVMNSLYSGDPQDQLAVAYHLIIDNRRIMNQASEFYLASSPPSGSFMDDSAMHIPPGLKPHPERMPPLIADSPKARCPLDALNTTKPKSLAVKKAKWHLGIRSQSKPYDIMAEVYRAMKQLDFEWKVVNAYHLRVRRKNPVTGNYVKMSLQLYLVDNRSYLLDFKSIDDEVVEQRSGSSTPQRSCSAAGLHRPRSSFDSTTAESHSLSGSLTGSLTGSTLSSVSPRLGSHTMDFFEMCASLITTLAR

[11] = target: 5'-AMP-activated protein kinase catalytic subunit alpha-2 (Homo sapiens) (UniProt P54646); conditions: at 1 µM
[12] = target: T4, NUAK family SNF1-like kinase 1 (Homo sapiens) (UniProt O60285); conditions: at 0.1 µM
T4 sequence (whole entry): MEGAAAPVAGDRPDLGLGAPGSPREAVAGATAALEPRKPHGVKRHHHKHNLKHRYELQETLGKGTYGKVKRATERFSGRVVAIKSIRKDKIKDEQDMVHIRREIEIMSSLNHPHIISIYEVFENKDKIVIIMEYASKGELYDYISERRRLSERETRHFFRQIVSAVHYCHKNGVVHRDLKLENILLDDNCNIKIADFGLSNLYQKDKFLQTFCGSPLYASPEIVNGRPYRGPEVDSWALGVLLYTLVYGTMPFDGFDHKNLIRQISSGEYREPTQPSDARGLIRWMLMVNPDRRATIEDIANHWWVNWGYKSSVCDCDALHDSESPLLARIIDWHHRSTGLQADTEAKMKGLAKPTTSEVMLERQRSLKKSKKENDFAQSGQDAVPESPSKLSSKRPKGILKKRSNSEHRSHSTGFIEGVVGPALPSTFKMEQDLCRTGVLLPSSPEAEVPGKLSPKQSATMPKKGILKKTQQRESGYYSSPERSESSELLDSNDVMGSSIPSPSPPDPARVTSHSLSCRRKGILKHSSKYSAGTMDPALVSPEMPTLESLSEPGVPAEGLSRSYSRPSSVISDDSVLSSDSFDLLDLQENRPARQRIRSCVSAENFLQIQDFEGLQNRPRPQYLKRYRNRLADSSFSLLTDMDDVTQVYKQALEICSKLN

[13] = target: T4, NUAK family SNF1-like kinase 1 (Homo sapiens); conditions: at 1 µM
[14] = target: T5, Serine/threonine-protein kinase BRSK1 (Homo sapiens) (UniProt Q8TDC3); conditions: at 0.1 µM
T5 sequence (whole entry): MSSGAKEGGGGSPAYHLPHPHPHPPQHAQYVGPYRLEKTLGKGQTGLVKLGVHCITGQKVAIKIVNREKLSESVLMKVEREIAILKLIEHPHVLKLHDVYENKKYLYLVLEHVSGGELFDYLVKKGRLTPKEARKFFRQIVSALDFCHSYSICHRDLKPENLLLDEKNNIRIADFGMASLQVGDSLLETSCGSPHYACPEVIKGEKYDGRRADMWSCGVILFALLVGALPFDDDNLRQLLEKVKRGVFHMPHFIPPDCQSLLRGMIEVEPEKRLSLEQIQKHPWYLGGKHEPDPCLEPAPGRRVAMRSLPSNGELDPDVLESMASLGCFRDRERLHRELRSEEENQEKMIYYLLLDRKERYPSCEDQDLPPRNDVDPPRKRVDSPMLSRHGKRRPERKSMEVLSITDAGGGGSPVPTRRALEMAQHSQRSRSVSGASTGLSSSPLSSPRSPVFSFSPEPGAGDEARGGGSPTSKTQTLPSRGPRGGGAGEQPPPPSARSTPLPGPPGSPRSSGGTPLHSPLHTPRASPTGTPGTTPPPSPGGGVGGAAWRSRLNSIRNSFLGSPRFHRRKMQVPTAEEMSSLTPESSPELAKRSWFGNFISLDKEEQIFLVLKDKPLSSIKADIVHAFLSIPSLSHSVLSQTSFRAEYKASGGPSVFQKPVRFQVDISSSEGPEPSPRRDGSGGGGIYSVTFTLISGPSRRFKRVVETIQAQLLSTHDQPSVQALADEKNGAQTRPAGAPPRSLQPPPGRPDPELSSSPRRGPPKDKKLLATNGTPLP

[15] = target: T5, Serine/threonine-protein kinase BRSK1 (Homo sapiens); conditions: at 1 µM
[16] = target: T6, Serine/threonine-protein kinase BRSK2 (Homo sapiens) (UniProt Q8IWQ3); conditions: at 0.1 µM
T6 sequence (whole entry): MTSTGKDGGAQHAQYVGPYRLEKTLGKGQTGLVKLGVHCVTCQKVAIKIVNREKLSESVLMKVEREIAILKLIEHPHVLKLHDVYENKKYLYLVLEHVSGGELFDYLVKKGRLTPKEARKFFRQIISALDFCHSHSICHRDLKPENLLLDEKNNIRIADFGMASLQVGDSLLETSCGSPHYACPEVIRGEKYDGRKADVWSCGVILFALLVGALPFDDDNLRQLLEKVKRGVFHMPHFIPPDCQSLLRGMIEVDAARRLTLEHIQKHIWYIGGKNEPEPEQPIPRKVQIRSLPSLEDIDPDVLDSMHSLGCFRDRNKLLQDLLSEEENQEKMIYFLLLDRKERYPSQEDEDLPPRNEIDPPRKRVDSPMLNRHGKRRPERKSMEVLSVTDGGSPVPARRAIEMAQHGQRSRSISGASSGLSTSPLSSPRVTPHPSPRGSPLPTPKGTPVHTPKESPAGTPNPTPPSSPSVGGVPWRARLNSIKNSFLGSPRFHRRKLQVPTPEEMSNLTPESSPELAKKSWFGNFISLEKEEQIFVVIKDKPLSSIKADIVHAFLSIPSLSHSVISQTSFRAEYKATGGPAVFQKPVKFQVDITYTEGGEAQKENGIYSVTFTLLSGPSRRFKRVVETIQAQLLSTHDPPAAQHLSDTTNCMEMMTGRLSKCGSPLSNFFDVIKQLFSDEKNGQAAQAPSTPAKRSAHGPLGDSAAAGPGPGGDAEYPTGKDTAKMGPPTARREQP

[17] = target: T6, Serine/threonine-protein kinase BRSK2 (Homo sapiens); conditions: at 1 µM
[18] = target: Calcium/calmodulin-dependent protein kinase type 1D (Homo sapiens) (UniProt Q8IU85); conditions: at 0.1 µM
Sequence of Calcium/calmodulin-dependent protein kinase type 1D (Homo sapiens) (Q8IU85 whole entry, looked up): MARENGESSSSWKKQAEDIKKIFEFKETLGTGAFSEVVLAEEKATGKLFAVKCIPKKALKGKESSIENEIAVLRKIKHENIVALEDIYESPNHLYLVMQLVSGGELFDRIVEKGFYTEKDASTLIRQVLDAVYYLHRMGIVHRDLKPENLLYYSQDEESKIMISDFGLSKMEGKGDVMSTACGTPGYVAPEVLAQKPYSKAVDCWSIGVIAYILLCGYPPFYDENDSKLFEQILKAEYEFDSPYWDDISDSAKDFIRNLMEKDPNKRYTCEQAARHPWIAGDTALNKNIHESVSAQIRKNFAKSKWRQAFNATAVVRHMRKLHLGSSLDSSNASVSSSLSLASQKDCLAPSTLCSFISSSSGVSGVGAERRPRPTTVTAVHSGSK

[19] = target: Calcium/calmodulin-dependent protein kinase type 1D (Homo sapiens) (UniProt Q8IU85); conditions: at 1 µM
[20] = target: Calcium/calmodulin-dependent protein kinase type II subunit alpha (Homo sapiens) (UniProt Q9UQM7); conditions: at 0.1 µM;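 note: reported values are averages (mean inhibition of CAMK2A)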
Sequence of Calcium/calmodulin-dependent protein kinase type II subunit alpha (Homo sapiens) (Q9UQM7 whole entry): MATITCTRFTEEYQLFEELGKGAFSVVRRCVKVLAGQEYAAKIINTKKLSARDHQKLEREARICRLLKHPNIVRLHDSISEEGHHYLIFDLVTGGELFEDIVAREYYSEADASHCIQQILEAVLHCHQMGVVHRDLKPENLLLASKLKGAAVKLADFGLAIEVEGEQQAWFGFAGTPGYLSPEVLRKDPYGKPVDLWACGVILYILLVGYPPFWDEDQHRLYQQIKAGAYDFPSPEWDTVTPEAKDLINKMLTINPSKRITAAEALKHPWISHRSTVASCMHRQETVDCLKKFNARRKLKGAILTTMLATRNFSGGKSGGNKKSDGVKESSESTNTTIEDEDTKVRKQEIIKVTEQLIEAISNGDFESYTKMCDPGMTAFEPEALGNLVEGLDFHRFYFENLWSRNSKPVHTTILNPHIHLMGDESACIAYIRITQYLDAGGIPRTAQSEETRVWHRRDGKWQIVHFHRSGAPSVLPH

Sequence of Ribosomal protein S6 kinase alpha-6 (Homo sapiens) (Q9UK32 whole entry): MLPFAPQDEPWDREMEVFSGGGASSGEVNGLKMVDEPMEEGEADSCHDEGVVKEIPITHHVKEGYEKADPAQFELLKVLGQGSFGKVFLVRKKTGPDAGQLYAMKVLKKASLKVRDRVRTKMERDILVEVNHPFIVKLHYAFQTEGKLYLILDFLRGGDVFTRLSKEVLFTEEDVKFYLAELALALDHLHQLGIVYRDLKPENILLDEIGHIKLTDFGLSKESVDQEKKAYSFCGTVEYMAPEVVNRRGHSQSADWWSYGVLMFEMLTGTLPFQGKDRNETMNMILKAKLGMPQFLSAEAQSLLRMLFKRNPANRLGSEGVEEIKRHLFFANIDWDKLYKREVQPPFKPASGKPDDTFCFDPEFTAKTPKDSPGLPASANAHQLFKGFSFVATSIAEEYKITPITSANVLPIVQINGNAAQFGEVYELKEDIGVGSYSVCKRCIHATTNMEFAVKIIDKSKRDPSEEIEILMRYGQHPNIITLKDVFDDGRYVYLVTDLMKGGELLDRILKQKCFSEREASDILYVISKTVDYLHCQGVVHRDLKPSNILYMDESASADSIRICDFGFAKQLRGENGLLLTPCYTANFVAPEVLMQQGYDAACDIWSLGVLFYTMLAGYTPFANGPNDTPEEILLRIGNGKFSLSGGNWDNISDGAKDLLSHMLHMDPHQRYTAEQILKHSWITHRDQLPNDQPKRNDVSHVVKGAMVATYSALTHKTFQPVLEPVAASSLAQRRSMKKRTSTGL

| SMILES | inhibition [1] | inhibition [2] | inhibition [3] | inhibition [4] | inhibition [5] | inhibition [6] | inhibition [7] | inhibition [8] | inhibition [9] | inhibition [10] | inhibition [11] | inhibition [12] | inhibition [13] | inhibition [14] | inhibition [15] | inhibition [16] | inhibition [17] | inhibition [18] | inhibition [19] | inhibition [20] |
| --- | --- | --- | --- | --- | --- | --- | --- | --- | --- | --- | --- | --- | --- | --- | --- | --- | --- | --- | --- | --- |
| CNC(=O)c1sc(-n2cnc3cc(OC)c(OC)cc32)cc1OCc1ccccc1C(F)(F)F | 1.47% | 2.16% | 1.23% | 0.8% | 2.63% | 3.8% | 1.89% | 3.22% | 4.14% | 0.14% | -1.59% | 0.7% | 6.22% | 0.35% | 4.45% | 4.29% | 4.88% | 0.71% | -0.22% | 2.98% |
| Cc1cc(O)cc(C)c1/C=C/c1cncc(C(=O)OC(C)(C)C)c1 | 1.11% | 1.6% | 2.22% | 3.61% | 4.38% | 3.8% | 0.63% | 2.74% | 3.91% | 2.92% | 4.01% | 1.92% | 4.1% | 0.6% | 5.15% | 2.26% | 3.54% | -0.01% | 1.19% | 1.37% |
| CC(C)c1ccc(-c2cc(-c3c[nH]nc3-c3ccccn3)ccn2)cc1 | -0.11% | 1.94% | 0.95% | 3.97% | 3.85% | 0.19% | -1.62% | -0.34% | -1.2% | 0.19% | 2.31% | -1.39% | 0.75% | 0.75% | -0.92% | 0.14% | 0.33% | -0.78% | 0.06% | -0.6% |
| CN1CCN(Cc2ccc(-c3cc4ncnc(Nc5ccc(OCc6cccc(F)c6)c(Cl)c5)c4s3)o2)CC1 | 2.87% and 4.99% | 2.87% and 4.63% | 3.57% and 7.64% | 1.23% and 4.49% | 1.46% and 3.55% | 1.48% and 4.43% | 2.48% and 5.69% | 2.4% and 5.32% | 3% and 5.69% | 3.72% and 4.13% | 4.56% and 5.82% | 0.69% and 0.76% | 4.56% and 2.98% | 0.8% and -0.05% | 2.8% and -0.24% | 2.16% and 1.05% | 4.75% and 4.26% | 0.32% and 0.88% | 2.5% and 0.41% | 0.12% and 4.61% |
| Nc1ncnc2occ(-c3ccc(NC(=O)Nc4cc(C(F)(F)F)ccc4F)cc3)c12 | 9.97% and 5.9% | 1.7% and 0.49% | 3.4% and 1.19% | -0.51% and 1.78% | 2.34% and 2.65% | 1.18% and 0.24% | 1.67% and -1.01% | 2.02% and -1.41% | 1.94% and -0.8% | -0.22% and 3.36% | 0.27% and -2.18% | 5.01% and 0.14% | 6.07% and 1.77% | 1.75% and -1.05% | 9.34% and -0.75% | 2.02% and -1.66% | 6.92% and 0.75% | 1.85% and -1.45% | 4.86% and 2.86% | 2.82% and -3.6% |
| COc1c(C(N)=O)cc(-c2ccc(Cl)cc2)cc1-c1ccc(S(N)(=O)=O)cc1 | 3.2% | 0.41% | 2.71% | 5.14% | 5% | 1.37% | 3% | 1.83% | 4.47% | 7.86% | 3.24% | 0.82% | 1.1% | 3.28% | -0.57% | -0.02% | 1.59% | 0.45% | 3.09% | 3.01% |
